# Results filed as inconclusive are left out. Where a call stands in place of a potency, no number is given. Unmarked numbers belong to inactive results. Activity calls are given as the source filed them. Unless noted, calls come from the whole dose curve; as a rule, active = well fitted curve in the direction sought with a large enough effect; inconclusive = small, poorly fitted or top-dose-only effect, or another doubt; inactive = no such curve, though single readings can be large; an effect the other way counts as inactive or inconclusive.
# What was measured:
# [1] = S16 Schwann cell viability assay (CellTiter-Glo assay) (AID 624031); note: nearly all actives have a fitted effect of over 70% in size
# Outline: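 Native S16 rat Schwann cells, 500-750 cells/well in DMEM with 10% FBS, dosed with compound after overnight culture and incubated 24h at 37 degree Celsius/5% CO2. Viability by CellTiter-Glo luminescence; % activity normalized to no-cell wells and DMSO-treated cells.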
# [2] = S16 Schwann cell PMP22 intronic element firefly luciferase assay (AID 624032); note: nearly all actives have a fitted effect of over 30% in size
# Outline: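 Rat S16 Schwann cells stably carrying firefly luciferase driven by a PMP22 intronic element, in 10% FBS, treated 24 h at 37 C. ONE-Glo luminescence normalized to PTC124 control and DMSO (0%); curves classed by r2, magnitude and activity.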
# [3] = S16 Schwann cell PMP22 intronic element beta-lactamase assay (AID 624044; calls by dose curve; note: nearly all actives have a fitted effect of over 15% in size); conditions: S16 rat Schwann cells, PMP22 element beta-lactamase FRET, 24 h; ratio activity, negative = inhibition: at 38.3 µM (top of the series)
# Outline: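 Beta-lactamase reporter under a PMP22 intronic regulatory element in stable S16 rat Schwann cells; 24 h compound exposure. 460 nm blue signal normalized between DMSO (0%) and potassium clavulanate, with 535 nm FRET tracking viability; curves classed by r2 and response.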
# Potency is the fitted concentration of half-maximal effect.
SMILES,Potency [1],Potency [2],Potency [3]
CN=C(NC#N)Nc1ccc(C2=NNC(=O)CC2C)cc1 (stereo not given),inactive,inactive,
COc1c2occc2c(OC)c2c(=O)cc(C)oc12,inactive,,
O=C(Nc1ccc(Oc2ccc(Cl)cc2)c(Cl)c1)c1cc(I)cc(I)c1O,inactive,,
COc1cc(OC)cc(OC)c1,inactive,inactive,
CC(C)NC[C@@H](O)COc1cccc2ccccc12,inactive,,
Nc1ccc(C(=O)Nc2ccccc2N)cc1,inactive,inactive,
O=c1c(-c2ccccc2)c1-c1ccccc1,inactive,3.22 µM (active),
COc1cc(C(=S)N2CCOCC2)cc(OC)c1OC,inactive,inactive,
NCCc1ccn[nH]1,inactive,inactive,
NC(CO)(CO)CO,inactive,inactive,
O=C(CCCN1CCC(O)(c2ccc(Br)cc2)CC1)c1ccc(F)cc1,inactive,inactive,
CCN1CCC[C@H]1CNC(=O)c1c(OC)ccc(Br)c1OC,inactive,inactive,
C#C[C@]1(OC(C)=O)CC[C@H]2[C@@H]3CCC4=C[C@@H](OC(C)=O)CC[C@@H]4[C@H]3CC[C@@]21C,inactive,,
Cc1ccnc(NS(=O)(=O)c2ccc(N)cc2)n1,inactive,inactive,
O=C(O)CNC(=O)c1ccccc1,inactive,inactive,
CCOC(=O)n1ccn(C)c1=S,inactive,inactive,
O=C1c2ccccc2C(=O)C1c1ccccc1,inactive,inactive,
CCN(CC)CCNC(=O)COc1ccc(Cl)cc1,inactive,inactive,
CCN(CC)C(=O)/C(C#N)=C/c1cc(O)c(O)c([N+](=O)[O-])c1,inactive,inactive,
c1ccc(CNCCNCc2ccccc2)cc1,inactive,inactive,

SMILES,Potency [1],Potency [2],Potency [3]
CC(C)N=C(N)/N=C(\N)Nc1ccc(Cl)cc1,inactive,,
CCN(CCCc1ccccc1)CCCc1ccccc1,inactive,inactive,
COc1ccc(CN2CCN(C(c3ccc(F)cc3)c3ccc(F)cc3)CC2)c(OC)c1OC,28.7 µM (active),10.2 µM (active),
CCCCOc1ccc(C(=O)CCN2CCCCC2)cc1,inactive,,
CN1CCN(C(c2ccccc2)c2ccccc2)CC1,inactive,inactive,
CCCCCCC[N+](CC)(CC)CCCCc1ccc(Cl)cc1,inactive,,
CN(C(=O)CN(CCO)CC(=O)N(C)C(C)(C)Cc1ccccc1)C(C)(C)Cc1ccccc1,inactive,inactive,
O=C(OCCOCCO)c1ccccc1Nc1cccc(C(F)(F)F)c1,inactive,inactive,
CCCCOc1cc(C(=O)NCCN(CC)CC)c2ccccc2n1,inactive,inactive,
Oc1ccc(Cl)c2cccnc12,inactive,,
COc1cc(-c2ccc(=O)[nH]n2)ccc1OC(F)F,inactive,,
COc1ccc(C2C(=O)c3ccccc3C2=O)cc1,inactive,inactive,
Cc1c(C)n(CCN(C)C)c2ccc(C(=O)OCCN(C)C)cc12,inactive,32.2 µM (active),
O=C(Nc1ccc(Cl)c(Cl)c1)C1CC1,inactive,inactive,
Cc1ccc(C(=O)C(C)CN2CCCCC2)cc1 (stereo not given),inactive,inactive,
CC(=O)N(O)CCCCCNC(=O)CCC(=O)N(O)CCCCCNC(=O)CCC(=O)N(O)CCCCCN,inactive,inactive,
Cc1c(N(C)CS(=O)(=O)O)c(=O)n(-c2ccccc2)n1C,inactive,inactive,
CN1CCC[C@@H]1c1cccnc1,inactive,inactive,
COCc1c(C(C)C)nc(C(C)C)c(/C=C/[C@@H](O)C[C@@H](O)CC(=O)O)c1-c1ccc(F)cc1,inactive,4.55 µM (active),8.91 µM (active)
CCCCOc1ccc(OCCCN2CCOCC2)cc1,inactive,inactive,

SMILES,Potency [1],Potency [2],Potency [3]
Cc1c(C(C)C)c(=O)n(-c2ccccc2)n1C,inactive,inactive,
CN(C)CCOc1ccccc1Cc1ccccc1,inactive,inactive,
O=C(COc1ccc(Cl)cc1)N1CCN(Cc2ccc3c(c2)OCO3)CC1,inactive,inactive,
OCc1ccccc1O,inactive,inactive,
CCN1CCN(c2cc3c(cc2F)c(=O)c(C(=O)O)cn3C2CC2)CC1,inactive,inactive,
C[C@]12CCC(=O)C=C1CC[C@H]1[C@@H]3CC[C@](O)(C(=O)CO)[C@@]3(C)C[C@H](O)[C@@]12F,inactive,inactive,
CCOc1ccc(NC(=O)CC(C)O)cc1 (stereo not given),inactive,inactive,
COc1ccc(CCN2CCC(Nc3nc4ccccc4n3Cc3ccc(F)cc3)CC2)cc1,16.1 µM (active),20.3 µM (active),
CC(=O)OCC(=O)NCCCOc1cccc(CN2CCCCC2)c1,inactive,inactive,
CO/N=C1\CN(c2nc3c(cc2F)c(=O)c(C(=O)O)cn3C2CC2)CC1CN (stereo not given),inactive,inactive,
CN1C(CCl)Nc2cc(Cl)c(S(N)(=O)=O)cc2S1(=O)=O (stereo not given),inactive,0.161 µM (active),
CC(=O)OCC(=O)[C@@]1(OC(C)=O)[C@@H](C)C[C@H]2[C@@H]3C[C@H](F)C4=CC(=O)C=C[C@]4(C)[C@@]3(F)[C@@H](O)C[C@@]21C,inactive,inactive,
Cc1c(F)c(N2CCNC(C)C2)cc2c1c(=O)c(C(=O)O)cn2C1CC1 (stereo not given),inactive,inactive,
CCN1CCCC1=O,inactive,inactive,
CCOC(=O)c1cccc(N)c1,inactive,inactive,
CCCCc1nc(Cl)c(CO)n1Cc1ccc(-c2ccccc2-c2nn[nH]n2)cc1,inactive,inactive,
CCN(CC)C(=O)N1CCN(C)CC1,inactive,inactive,
C[C@@H]1C[C@H]2[C@@H]3CCC4=CC(=O)C=C[C@]4(C)[C@@]3(F)[C@@H](O)C[C@]2(C)[C@H]1C(=O)CO,inactive,inactive,
COC(=O)[C@@H]1CC2=CC(=O)CC[C@]2(C)[C@@]23O[C@@H]2C[C@@]2(C)[C@@H](CC[C@@]24CCC(=O)O4)[C@H]13,inactive,inactive,

# Source: PubChem BioAssay (NCATS)
